Source: PubChem BioAssay AID624098 (National Center for Advancing Translational Sciences (NCATS), 2012)
Results filed as inconclusive are left out. The source made the active and inactive calls.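 Rule for the calls: active = immobility above 50% at 10 µM after 1 hour; inconclusive = immobility from 15% to 50% at 1 hour; inactive = immobility below 15%.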

Test: Assay for General Anesthetic Phenotype in Xenopus Tadpoles
Settings: startle-response immobility, 1 h, at 10 µM, stronger effect = higher value
From the text: Anesthetic development has remained a largely empirical process. There are growing concerns about the cognitive effects of known general anesthetics and acceleration of the onset of neurodegenerative disease. The compounds' toxicity and multiple specific binding targets in the mammalian brain [4] has made them less attractive as drug leads. This assay was designed for the in vivo follow-up testing of compounds in tadpoles. References: [1] S.L. Bianchi, T. Tran, C. Liu, S. Lin, Y. Li, J.M. Keller, R.G. Eckenhoff, and M.F. Eckenhoff, Brain and behavior changes in 12-month-old Tg2576 and nontransgenic mice exposed to anesthetics. Neurobiol Aging 29 (2008) 1002-10. Z. Xie, Y. Dong, U. Maeda, R.D. Moir, W. Xia, D.J. Culley, G. Crosby, and R.E. Tanzi, The inhalation anesthetic isoflurane induces a vicious cycle of apoptosis and amyloid beta-protein accumulation. J Neurosci 27 (2007) 1247-54. P. Honegger, and J.M. Matthieu, Selective toxicity of the general anesthetic propofol for GABAergic neurons in rat brain cell cultures. J Neurosci Res 45 (1996) 631-6. M.F. Eckenhoff, K. Chan, and R.G. Eckenhoff, Multiple specific binding targets for inhaled anesthetics in the mammalian brain. J Pharmacol Exp Ther 300 (2002) 172-9. C.A. Butts, J. Xi, G. Brannigan, A.A. Saad, S.P. Venkatachalan, R.A. Pearce, M.L. Klein, R.G. Eckenhoff, and I.J. Dmochowski, Identification of a fluorescent general anesthetic, 1-aminoanthracene. Proc Natl Acad Sci U S A 106 (2009) 6501-6. W.A. Lea, J. Xi, A. Jadhav, L. Lu, C.P. Austin, A. Simeonov, and R.G. Eckenhoff, A high-throughput approach for identification of novel general anesthetics. PLoS One 4 (2009) e7150.
Pre-limb bud Xenopus tadpoles were obtained in large batches from Nasco, Inc. Batches of 10 tadpoles were placed in 20 mm Petri dishes with approximately 20 ml of pond water ("pond water" is approximately a 20-fold dilution of Ringers saline solution). Compounds were added to the pond water from DMSO stock to obtain 100, 10 and 1 microM concentrations. Tadpoles were then incubated with these solutions for 1 hour, and then scored for "anesthesia". Anesthesia in this case is lack of movement in response to a sharp tap on the Petri dish lid, i.e., a lack of startle response. This correlates well to the loss of righting reflex in rodents and the loss of consciousness in humans. The pond water is then changed, and the return of a startle response is monitored for 24 hours. Immobility at 24 hours is considered death.
For Cc1ccc(-c2ccc(=O)n(CC(=O)NCCc3ccccc3)n2)cc1, the immobility was 90% (active).
With O=C(Cn1nc(-c2cccnc2)ccc1=O)NCCc1ccccc1 the immobility was 0% (inactive).
In the case of O=C(Cn1ncccc1=O)NCCc1ccccc1, the immobility is reported as 0% (inactive).

Same assay, conditions: startle-response immobility, 1 h, measured here: 24 h immobility, toxicity/death, at 10 µM
Cc1ccc(-c2ccc(=O)n(CC(=O)NCCc3ccccc3)n2)cc1 showed an immobility of 0%.
O=C(Cn1nc(-c2cccnc2)ccc1=O)NCCc1ccccc1 showed an immobility of 15%.
O=C(Cn1ncccc1=O)NCCc1ccccc1 showed an immobility of 5%.
